Screen size: about 31,000 sequences; about 1,400 (4.5%) were called active. Only a selection was taken, and actives are over-represented in it overall. A number with no mark means an inactive call.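 How the source made its calls: active means median seed-adjusted z-score above 1 or below -1; inactive means the rest.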
Assay: Novel Modifiers of Survival Motor Neuron (SMN) Protein: Gene Identification via Genome-wide siRNA Screen;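 further: luminescence tracks full-length SMN protein made from the SMN2 reporter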
Settings: HEK293T SMN2-luciferase reporter, siRNA knockdown, 72 h; actives lie on both sides
How it was run: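 HEK293T cells stably expressing an SMN2 splicing/cDNA-luciferase reporter were reverse-transfected with a druggable-genome siRNA library and read by luminescence at 72 hours; hits defined by MAD score above 1.0 or below -1.0.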
With CGAGUGAAGUGGGAUGAGATT against STARD5 the median seed-adjusted z-score was -0.0333. With CGGUCUCACCUGCACCAAATT against SSPO the median seed-adjusted z-score was 0.397. With GAUGGGUUCUUGAACAUAUTT against EXOG the median seed-adjusted z-score was 0.746. Sequence CCAGUCACUGCAUAACAUUTT against PSMD9 has a median seed-adjusted z-score of 0.266. GCUCUAAGGUUACGGAAGATT against MCOLN2 showed a median seed-adjusted z-score of -0.0234. CGGGAUUUAUAGGCAAUGATT against RNASEH1 gave a median seed-adjusted z-score of -0.0205. GAACUGUCGUAAACGCAAATT against NFE2L3 gave a median seed-adjusted z-score of 0.118. With GUUACGCCCUGAUUCUAAATT against MAT2A the median seed-adjusted z-score was -1.9 (active). In the case of CAGUAGUGUUGGUAGACCATT against HADH, the median seed-adjusted z-score was 1.11 (active). CAAUGUUACCAAAACCGAATT against ACVR1C gave a median seed-adjusted z-score of -0.0005. For GCUACACUCAACUACCUGATT against ADCY5, the median seed-adjusted z-score was -0.123. For CCAUCUUAAACUCGCUCUATT against GPR114, the median seed-adjusted z-score was 0.805. In the case of CAGUGGUAAGAAAGAGAAATT against NRCAM, the median seed-adjusted z-score was -0.0304. GCUCAUUCCUUCUACAAUUTT against CACNA1G showed a median seed-adjusted z-score of 0.436. Sequence GGCUCAUUUUCGCCCUGUATT against CHP2 has a median seed-adjusted z-score of 0.364. With GCAACGAGUUCAACCUGGATT against RAB11B the median seed-adjusted z-score was -0.857. For GCACCUUCGUCUACAAGGATT against PDE6A, the median seed-adjusted z-score was 1.25 (active). CAGUGUUAGUGGAUUCAGATT against TMEM87B showed a median seed-adjusted z-score of -0.51. With GAAUUUGUUCAUUAUCGUATT against UBE3A the median seed-adjusted z-score was 0.0949. In the case of GGAAAGCAAUAAAAGUUAUTT against TAAR6, the median seed-adjusted z-score was -0.124. For GCCUGAGACCAAAAACAGATT against SLC2A9, the median seed-adjusted z-score was 0.216. Sequence UGGAGUAAAUGAUAAGAUATT against TRIM45 has a median seed-adjusted z-score of -0.0974. CGCUUGGAGAGGCUACAAATT against FXR2 showed a median seed-adjusted z-score of -0.133. GUAUCAGAAUGAGAGUUCUTT against ACP2 gave a median seed-adjusted z-score of -0.00569. Work on CAGCCUUCAUGAGAUGUUATT against AMPD3 yielded a median seed-adjusted z-score of -0.0865. For CCAUCAAACUUGCAUCCCUTT against ISX, the median seed-adjusted z-score was 1.99 (active). With GGUCUUUGAUGCGAAGUUATT against DOCK2 the median seed-adjusted z-score was 0.151. With CCAAGGACCUGGUCUGAAATT against CUGBP1 the median seed-adjusted z-score was 0.086. In the case of CCUGCUUACCUGAUCAAAATT against SLC25A34, the median seed-adjusted z-score was -0.256. For CACUAGUUCUAUGACCAUUTT against IMPG1, the median seed-adjusted z-score was -0.252. Sequence AGAGGAUCCUGAACUCCAATT against MYO19 has a median seed-adjusted z-score of 0.0987. Work on GGCUACAAGUAGAGAGUUUTT against ESPL1 yielded a median seed-adjusted z-score of 0.871. Sequence GGAAGAUUCAGUUAACAUUTT against NUDT3 has a median seed-adjusted z-score of 0.674. For GCUUUACAUGGUUUUCGAATT against CASK, the median seed-adjusted z-score was -0.422. CCUCGUUUGACAUCCACUATT against CTSD showed a median seed-adjusted z-score of -0.282. In the case of GCUGCAACCUUGACUACUATT against RRM1, the median seed-adjusted z-score was -5.51 (active). Sequence CCAUUGAAGAGGCUAUGAATT against SPAG7 has a median seed-adjusted z-score of 0.263. For GGCACUCCAUGCUCACUGUTT against AGPAT1, the median seed-adjusted z-score was -1.38 (active). For CACCUCUAAUCAUCGAUGATT against UAP1, the median seed-adjusted z-score was 0.0411. CCAGAUCAGUCCUAGCUUATT against GLIS3 gave a median seed-adjusted z-score of -0.00906. Work on GGUGGAGGACCAAACAGAATT against MGAT4B yielded a median seed-adjusted z-score of 0.0142. CUUUCACACUCGACACUGATT against HOXA2 showed a median seed-adjusted z-score of 0.335. With AGGUUUCAGUGGUUUGGAUTT against COL1A1 the median seed-adjusted z-score was 0. GCAGAAUUCUCCUACCAAATT against ENTPD3 gave a median seed-adjusted z-score of -0.28. In the case of GGAGAAGAUACAAAGCGCATT against MED21, the median seed-adjusted z-score was -1.3 (active). For GGAAGAGUCAUACAUCAAUTT against DDX55, the median seed-adjusted z-score was 0.507. ACCCAGAUAUGGAUCUGCATT against TTLL10 showed a median seed-adjusted z-score of 0.211. With CCUCCAACGUAUCAUGAGATT against CYP7A1 the median seed-adjusted z-score was -0.0092. With GGACCUCAAAGUUGUCUAUTT against AP1S1 the median seed-adjusted z-score was -1.04 (active). Sequence GCACAAUUGAAAACUUCAATT against CYSLTR2 has a median seed-adjusted z-score of 0.0461. GCUCAACACUCAUCAAACATT against ZNF774 showed a median seed-adjusted z-score of -0.0834. For CCAUCUACCAGCUAAUCAATT against PIK3C2G, the median seed-adjusted z-score was 0.0251. CUGUUUGACUUCAUCGAGATT against COPG gave a median seed-adjusted z-score of 0.175. In the case of CCAUAUUCCUCAUGCAUGUTT against FCRL5, the median seed-adjusted z-score was -0.138. In the case of GGCUUGGAUCAAUCUAAGATT against HNRNPL, the median seed-adjusted z-score was 1.04 (active). In the case of CCAAACGAUUUAUACCUAATT against IPMK, the median seed-adjusted z-score was -0.00138. Work on GAUGGGUAAAUGUACAUAUTT against KCNIP4 yielded a median seed-adjusted z-score of -0.401. GCACGACGACAAUAUCAUUTT against PEX3 gave a median seed-adjusted z-score of 0.142. With GCACCUUUAGGCGAAGGAATT against SENP6 the median seed-adjusted z-score was -1.03 (active). In the case of CAUCGUCUCUGCUGACAAATT against TUBAL3, the median seed-adjusted z-score was 1.05 (active). For CACUAUUGCAUGUAUCGAATT against ARHGAP10, the median seed-adjusted z-score was -0.458. With CAUUUAGUGUACAUUCAAATT against ZNF665 the median seed-adjusted z-score was 1.13 (active). GGAACUCUAUGGUCAUCUATT against SSTR1 showed a median seed-adjusted z-score of 0.285. With GGCCUUCGUGUACAUCAAUTT against SUV39H1 the median seed-adjusted z-score was -0.0775. In the case of GAACUGAUAUCUGAAGAGATT against MLPH, the median seed-adjusted z-score was -1.2 (active). In the case of GCUAGACCGACCCACCAUATT against FKBP6, the median seed-adjusted z-score was -1.12 (active). GCUGUGAAAUUGUUUCGAATT against IREB2 gave a median seed-adjusted z-score of 0. For GGCUUGAUGCUGGUACUUUTT against HACL1, the median seed-adjusted z-score was -0.0664. In the case of CAACUGAUGAGUAUCUAGATT against MRCL3, the median seed-adjusted z-score was -0.00909.

— PubChem BioAssay AID1347426 (Functional Genomics Laboratory (NCATS/FGL), 2020)
